Assay [1] relates to MILI (PIWIL2) piRISC loaded with piRNA #1 (26 nt). As to the kind of experiment: pre-steady-state target cleavage rate (min^-1); guide: piRNA #1 5'p-UGAGGUAGUAGGUUGUAUAGUAUCCA; higher = faster piRNA-guided slicing of the target. The following applies: auxiliary factor: 500 nM mouse GTSF1. The procedure, abridged:
(§1)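 Cleave-'n-Seq used a transcribed, DNA-blocked target RNA library at 0.1 nM and active affinity-purified piRISC with one synthetic guide at 1 nM, with or without 500 nM GTSF1 partner protein, in HEPES–potassium acetate buffer at 33 °C for 0–8 or 0–960 min. Uncleaved targets were sequenced and normalised to depth and to weakly complementary targets, and three trials were pooled with k3 capped at 0.0001 min^-1. The pre-steady-state cleavage rate was estimated by a burst-and-steady-state fit.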

Assay [2] relates to EfPiwi piRISC loaded with piRNA #1 (26 nt). As to the kind of experiment: pre-steady-state target cleavage rate (min^-1); auxiliary factor: 500 nM Ephydatia muelleri Gtsf1; guide: piRNA #1 5'p-UGAGGUAGUAGGUUGUAUAGUAUCCA; MIWI and MILI are mouse PIWI proteins and EfPiwi is from a freshwater sponge; tags in brackets are library labels; higher = faster piRNA-guided slicing of the target. The procedure, abridged: as §1

± gives the standard deviation.

In the case of GGAGUGGAUACUAUACAACCAACUAGCUCA, the “pre-steady-state target cleavage rate” value in assay [1] was 0.00229 ± 0.0021; in assay [2] it was 0.00337 ± 0.0015.
Take GGAGUGGAAACUAUACAACCUACUACCUGA: the “pre-steady-state target cleavage rate” value in assay [1] was found to be 0.105 ± 0.023; in assay [2], 0.00283 ± 0.0023.
For GGAGUGGAGUACUAUACAACCUACUACCUCA, the figures for the “pre-steady-state target cleavage rate” value in assay [1] and in assay [2] were 0.153 ± 0.0099 and 0.0116 ± 0.0055, respectively.
For GGAGAGGAUACUAUACAACCUACGUACCUCA the same measures were 0.0773 ± 0.012 and 0.00321 ± 0.0014.
Turning to GGAGUGGAUACUAUUCAACCUACUACCUGA, the “pre-steady-state target cleavage rate” value in assay [1] is 0.0817 ± 0.011; in assay [2], 0.00324 ± 0.0019.
Turning to GGAGACGUAUACUAUACAACCUACUACCUCA, the “pre-steady-state target cleavage rate” value was determined as 0.193 ± 0.013 in assay [1] and 0.0356 ± 0.013 in assay [2].
In the case of GGAGAGGAUACUAUACAAGCUACUUCCUCA, the entries for the “pre-steady-state target cleavage rate” value in assay [1] and in assay [2] were 0.0737 ± 0.013 and 0.00375 ± 0.0015, respectively.
GGAGUGCAUAGUAUACAACCUACUACCUCA: the “pre-steady-state target cleavage rate” value came to 0.125 ± 0.011 in assay [1] and 0.0131 ± 0.0064 in assay [2].
For GGAGACGAUAGAUUACAACCUACUACCUCA the same measures were 0.0557 ± 0.011 and 0.00662 ± 0.0047.
Regarding GGAGAGGAUACAAUACAACCUACUACGUCA, the “pre-steady-state target cleavage rate” value in assay [1] turned out to be 0.0443 ± 0.0068; in assay [2], 0.00333 ± 0.0019.
GGAGUGAUACUAUACAACCUACUACCUCA: the “pre-steady-state target cleavage rate” value in assay [1] came out at 0.174 ± 0.011; in assay [2] it was 0.186 ± 0.069.
Turning to GGAGACCUUACGUAUACAACCUACUACCUCA, the “pre-steady-state target cleavage rate” value in assay [1] was 0.0406 ± 0.0063; in assay [2] it was 0.00861 ± 0.0055.
For GGAGACCUUAGUAUACAACCUACUACCUGA the same measures were 0.0569 ± 0.0097 and 0.00359 ± 0.0036.
Take GGAGACCUAACUAUCCAACCUACUACCUCA: the entries for the “pre-steady-state target cleavage rate” value in assay [1] and in assay [2] were 0.208 ± 0.038 and 0.00727 ± 0.004, respectively.
For GGAGACGAUACUAUACAACCUACUAACUCA the same measures were 0.0612 ± 0.016 and 0.00467 ± 0.0021.
Regarding GGAGUGGAUACUAUACAACCUUCAACCUCA, the “pre-steady-state target cleavage rate” value is 0.00344 ± 0.0019 in assay [1] and 0.00298 ± 0.0018 in assay [2].
Take GGAGACCUAUGAAAUACAACCUACUACCUCA: the results for the “pre-steady-state target cleavage rate” value in assay [1] and in assay [2] were 0.0221 ± 0.0062 and 0.00445 ± 0.0038, respectively.
On to GGAGACCAUGACUAUACAACCUACUACCUCA, for which the “pre-steady-state target cleavage rate” value in assay [1] turned out to be 0.142 ± 0.021; in assay [2] it was 0.0764 ± 0.029.
For GGAGACCUAACUAUACAACCCACUACCUCA, the “pre-steady-state target cleavage rate” value turned out to be 0.0098 ± 0.0041 in assay [1] and 0.00404 ± 0.0036 in assay [2].
On to GGAGAGGAUACUAUACAACCUACAUACCUCA, for which the “pre-steady-state target cleavage rate” value came out at 0.123 ± 0.012 in assay [1] and 0.00353 ± 0.0021 in assay [2].
For GGAGACCAAACUAUACAACCUACUAGCUCA the same measures were 0.0778 ± 0.029 and 0.00453 ± 0.0034.
Take GGAGACGAUACUAUACAACCUAGAACCUCA: the “pre-steady-state target cleavage rate” value was 0.0145 ± 0.0064 in assay [1] and 0.00278 ± 0.0012 in assay [2].
For GGAGACGAUACUAUACAACCUAACUACCUCA the same measures were 0.0232 ± 0.0036 and 0.0045 ± 0.0021.
Turning to GGAGACGAUACUAUACGACCUACUACCUCA, the “pre-steady-state target cleavage rate” value in assay [1] was found to be 0.0963 ± 0.012; in assay [2], 0.0807 ± 0.028.
Taken in the same sequence, the figures for GGAGUGGAUACUAUACAAUCUACUACCUCA were 0.127 ± 0.009 and 0.105 ± 0.038.
Turning to GGAGACCUAACAUAUACAACCUACUACCUCA, the figures for the “pre-steady-state target cleavage rate” value in assay [1] and in assay [2] were 0.026 ± 0.012 and 0.0546 ± 0.02, respectively.
Consider GGAGACGAAACUAUUCAACCUACUACCUCA, for which the figures for the “pre-steady-state target cleavage rate” value in assay [1] and in assay [2] were 0.198 ± 0.021 and 0.00439 ± 0.0036, respectively.
Taken in the same sequence, the figures for GGAGAGGAUUGUAUACAACCUACUACCUCA were 0.103 ± 0.0085 and 0.00676 ± 0.0048.
As for “GGAGACGAUACUAUACAACCUACUACCUCU [g2:g24:cont:t1U]”, the “pre-steady-state target cleavage rate” value in assay [1] is 0.24 ± 0.019; in assay [2] it was 1.35 ± 0.49.
Regarding GGAGACCUAAUUAUACAACCUACUACCUCA, the “pre-steady-state target cleavage rate” value worked out at 0.0979 ± 0.011 in assay [1] and 0.0144 ± 0.0065 in assay [2].
Regarding GGAGAGGAUACUAAACAAGCUACUACCUCA, the “pre-steady-state target cleavage rate” value in assay [1] came out at 0.165 ± 0.014; in assay [2] it was 0.00412 ± 0.0017.
For the sequence GGAGACCUUACUAUCACAACCUACUACCUCA, the “pre-steady-state target cleavage rate” value was 0.143 ± 0.016 in assay [1] and 0.00983 ± 0.0039 in assay [2].
Regarding GGAGACCAUACUAUACAACCUACUACCUCCA, the “pre-steady-state target cleavage rate” value is 0.137 ± 0.018 in assay [1] and 0.0119 ± 0.0039 in assay [2].
As to GGAGACGAUACUUUACAAGCUACUACCUCA, the “pre-steady-state target cleavage rate” value stood at 0.235 ± 0.015 in assay [1] and 0.00342 ± 0.0026 in assay [2].
With GGAGUGGAUACUAUACAAGCUUCUACCUCA, the entries for the “pre-steady-state target cleavage rate” value in assay [1] and in assay [2] were 0.0391 ± 0.0037 and 0.00507 ± 0.0021, respectively.
Turning to GGAGACGAUACUAUACAACCUACUACCCCA, the “pre-steady-state target cleavage rate” value was found to be 0.144 ± 0.025 in assay [1] and 0.00536 ± 0.0014 in assay [2].
Taken in the same sequence, the figures for GGAGAGGUUACUAUAGAACCUACUACCUCA were 0.157 ± 0.018 and 0.00277 ± 0.0023.
With GGAGUGGAUACUAUUCAAGCUACUACCUCA, the “pre-steady-state target cleavage rate” value in assay [1] was 0.221 ± 0.013; in assay [2] it was 0.0053 ± 0.0025.
Consider GGAGACCAUACUAUACAGCCUACUACCUCA, for which the results for the “pre-steady-state target cleavage rate” value in assay [1] and in assay [2] were 0.157 ± 0.02 and 0.16 ± 0.053, respectively.
Consider GGAGACCUAACUAUACAACCUACUACCAGA, for which the “pre-steady-state target cleavage rate” value amounted to 0.124 ± 0.035 in assay [1] and 0.00445 ± 0.0031 in assay [2].
As for GGAGACCUAUGAUCACAACCUACUACCUCA, the figures for the “pre-steady-state target cleavage rate” value in assay [1] and in assay [2] were 0.00534 ± 0.0024 and 0.00429 ± 0.0038, respectively.
For GGAGACCUAACUAAACAACCUACUACCUCA the same measures were 0.0743 ± 0.017 and 0.00631 ± 0.0031.
Regarding GGAGACCAGACUAUACAACCUACUACCUCA, the figures for the “pre-steady-state target cleavage rate” value in assay [1] and in assay [2] were 0.193 ± 0.06 and 0.00856 ± 0.0055, respectively.
Consider GGAGUGGAUACUAUACAACCUACUACCUAA, for which the results for the “pre-steady-state target cleavage rate” value in assay [1] and in assay [2] were 0.105 ± 0.014 and 0.151 ± 0.054, respectively.
As for GGAGAGCUUACUAUACAACCUACUACCUCA, the “pre-steady-state target cleavage rate” value in assay [1] is 0.132 ± 0.0097; in assay [2], 0.0193 ± 0.0089.
Taken in the same sequence, the figures for GGAGUCGAUACUAUACAACCUUCUACCUCA were 0.00775 ± 0.0022 and 0.00622 ± 0.0028.
Taken in the same sequence, the figures for GGAGUGGAUACUAUACAAGCAACUACCUCA were 0.00874 ± 0.0017 and 0.00256 ± 0.0013.
Regarding GGAGUGGAUACCUAUACAACCUACUACCUCA, the “pre-steady-state target cleavage rate” value in assay [1] was 0.0993 ± 0.019; in assay [2], 0.0485 ± 0.018.
For GGAGAGGAUACUAUCAACCUACUACCUCA the same measures were 0.154 ± 0.01 and 0.0088 ± 0.0053.
On to GGAGACGAUACUAUACAACGUAGUACCUCA, for which the figures for the “pre-steady-state target cleavage rate” value in assay [1] and in assay [2] were 0.00546 ± 0.0032 and 0.00274 ± 0.0012, respectively.
Turning to GGAGUGGAUACUAUACAACCUACUACCUUA, the entries for the “pre-steady-state target cleavage rate” value in assay [1] and in assay [2] were 0.112 ± 0.011 and 0.276 ± 0.095, respectively.
Regarding GGAGACCAUACUAUACAACCUACAACCUGA, the “pre-steady-state target cleavage rate” value in assay [1] came to 0.0179 ± 0.0095; in assay [2] it was 0.00439 ± 0.0042.
As for GGAGACGAUACUAUACAACGUACUACCACA, the entries for the “pre-steady-state target cleavage rate” value in assay [1] and in assay [2] were 0.0317 ± 0.0055 and 0.0042 ± 0.0021, respectively.
For GGAGACGAUUCUAUACAACGUACUACCUCA, the “pre-steady-state target cleavage rate” value in assay [1] turned out to be 0.0237 ± 0.0031; in assay [2], 0.00356 ± 0.0021.
For GGAGACCUUACUAUACAACUUACUACCUCA the same measures were 0.0242 ± 0.0054 and 0.00902 ± 0.0051.
As to GGAGUGGUUACUAUACAACCUUCUACCUCA, the “pre-steady-state target cleavage rate” value in assay [1] was found to be 0.0099 ± 0.0024; in assay [2] it was 0.00361 ± 0.0018.
Consider GGAGAGGAUACUAUACAACCUAGUACCUCA, for which the “pre-steady-state target cleavage rate” value was 0.00636 ± 0.0033 in assay [1] and 0.00393 ± 0.0016 in assay [2].
As for GGAGAGGUUACUAUACAACCUACUACCACA, the “pre-steady-state target cleavage rate” value in assay [1] was 0.0673 ± 0.0096; in assay [2], 0.00331 ± 0.0014.
With GGAGACCAUACUUUACAACCUAGUACCUCA, the “pre-steady-state target cleavage rate” value was determined as 0.119 ± 0.025 in assay [1] and 0.00535 ± 0.0043 in assay [2].
Taken in the same sequence, the figures for GGAGAGGAUAAUAUACAACCUACUACCUCA were 0.135 ± 0.01 and 0.00772 ± 0.0036.

Source of the values: the supplement of paper PMC10338343.
